# According to PubChem BioAssay (NCATS):
# Inconclusive results are not listed. Activity calls are given as the source filed them. Calls follow the shape of the dose curve; as a rule, active = well fitted inhibition curve with a large enough effect; inconclusive = small, poorly fitted or top-dose-only effect; inactive = no such curve, though single readings can be large or run the other way.
# System: Zika virus NS2B-NS3 protease (linked construct)
# Test: Primary screen NINDS Rhodamine qHTS for Zika virus inhibitors (AID 1347160); also: nearly all actives have a fitted effect of over 55% in size
# Conditions: purified NS2B-NS3 protease, Rhodamine110 substrate fluorescence; series mostly up to 57.1 µM; activity change, negative = inhibition: at the top concentration
# Procedure, shortened: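 Single-chain NS2B-NS3 protease, 25 nM, pH 8.0; compounds preincubated 15 min. Activity: Rhodamine110 release from 1.5 microM substrate over 15 min, room temperature, data fitted to 4-parameter Hill.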
# % is scaled to controls: 0 for no effect and ±100 for the full control effect; potency is read from the fitted curve at half-maximal effect.
Compound,"activity change, negative = inhibition",outcome,Potency
CC1(C)CCCC2(C)C1CC=C1C(=O)OC(O)C12O (centres undefined),-11.3% (inactive),,
CC(=O)OC1C(O)CC2(C)C(CCC(C)C23Cc2c(O)cc(CO)c(C=O)c2O3)C1(C)C (centres undefined),,inactive [at 33.1 µM],
C/C(=C\CCC(C)CCO)C(=O)O[C@@H]1[C@@H](O)[C@H](OC2OC=C(C(=O)O)C3CCC(C)(O)C23)O[C@H](CO)[C@H]1O (some centres undefined),-21.1% [at 33.1 µM] (inactive),,
CCOC(=O)C(CCc1ccccc1)NC(C)C(=O)N1C(=O)N(C)CC1C(=O)O (centres undefined),,inactive,
CC(=O)O[C@H]1[C@@H](O)[C@H](O[C@H]2[C@@H]3C=CO[C@@H](O[C@H]4O[C@@H](CO)[C@H](O)[C@@H](O)[C@@H]4O)[C@@H]3[C@@]3(CO)O[C@@H]23)O[C@@H](C)[C@@H]1OC(=O)/C=C/c1ccccc1,14.8% [at 15.1 µM] (inactive),,
COc1cc2ncnc(Nc3cccc(Cl)c3F)c2cc1OC(=O)N1CCN(C)C[C@H]1C,23.7% (inactive),,
CC1(C)CCC[C@@]2(C)C1[C@H](OC(=O)/C=C/C=C/C(=O)O)C=C1COC(=O)[C@@]12O (some centres undefined),-1.9% [at 33.1 µM] (inactive),,
CCC[C@@H]1O[C@@H]2C[C@H]3[C@@H]4CCC5=CC(=O)C=C[C@]5(C)[C@H]4[C@@H](O)C[C@]3(C)[C@]2(C(=O)CO)O1,-0.269% (inactive),,
COc1cc([C@H]2c3cc(O)c(OC)cc3C[C@@H](CO[C@@H]3O[C@H](CO)[C@@H](O)[C@H](O)[C@H]3O)[C@@H]2CO)ccc1O,-12.8% [at 33.1 µM] (inactive),,
CC[C@H](CO)Nc1nc(NCc2ccc(-c3ccccn3)cc2)c2ncn(C(C)C)c2n1,83.8% (inactive),,
COc1ccc(/C=C/C(=O)O[C@@H]2[C@@H](O)[C@@H](O)[C@H](O[C@@H]3C=C(CO)[C@H]4[C@H](O[C@@H]5O[C@H](CO)[C@@H](O)[C@H](O)[C@H]5O)OC=C[C@H]43)O[C@H]2C)cc1O,-21.6% [at 15.1 µM] (inactive),,
CC12CCC(=O)C=C1C(O)CC1C2C(O)CC2(C)C1CC[C@]2(O)C(=O)CO (some centres undefined),17.1% [at 15.1 µM] (inactive),,
CC/C=C/CC1=C(CCCCC(CCC(=O)O)OC(C)=O)CCC1=O (centres undefined),,inactive [at 33.1 µM],
COc1ccc(Oc2cc(C)c(-c3csc(NC(=O)c4ccncc4)n3)c(C)c2)cc1,-5.62% (inactive),,
CC1=CC(=O)[C@H]2C(C)(C)CCC[C@]2(C)[C@@]1(O)CO,-6.86% (inactive),,
N[C@@]1(C(=O)O)CC[C@H]2[C@H](C(=O)O)[C@H]21,,inactive,
Nc1nc(Nc2ccc(S(N)(=O)=O)cc2)n(C(=S)Nc2c(F)cccc2F)n1,33.8% (inactive),,
COC(=O)C(C)C1CCC2(C)C(=O)C=CC(C)(O)C2C1O (centres undefined),-14.5% (inactive),,
O=C(Nc1ccccc1)N1CCN(Cc2ccc3ccccc3n2)CC1,21.3% (inactive),,
C[C@@H]1O[C@@H](O[C@H]2[C@@H]3C=CO[C@@H](O[C@@H]4O[C@H](CO)[C@@H](O)[C@H](O)[C@H]4O)[C@@H]3[C@@]3(CO)O[C@@H]23)[C@H](OC(=O)/C=C/c2ccccc2)[C@H](O)[C@H]1O,5.24% [at 15.1 µM] (inactive),,

Compound,"activity change, negative = inhibition",outcome,Potency
CCC(O)C(C)C1CCC(C(C)C(=O)O)O1 (centres undefined),-5.36% (inactive),,
CC1=CC(=O)C2(OC3OC(C)C(O)C(OC(=O)/C=C/c4ccccc4)C3O)C=COC(OC3OC(CO)C(O)C(O)C3O)C12 (centres undefined),-15.7% [at 15.1 µM] (inactive),,
CC(C)c1ccc2c(c1)C(=O)CC1[C@@](C)(C(=O)O)CCC[C@]21C (some centres undefined),,inactive [at 33.1 µM],
COc1ccc2c(OC)c3ccoc3nc2c1OC,-13.2% (inactive),,
O=S(=O)(Nc1ccccn1)c1ccc(N=Cc2c(O)[nH]c3ccc4ncsc4c23)cc1,12% [at 10.7 µM] (inactive),,
NC(=O)c1cnc(NCCc2ccc(O)c(Cl)c2)nc1NCc1ccccc1,59.3% (inactive),,
CC1(C)CCC2(C(=O)OC3OC(CO)C(O)C(O)C3O)CCC3(C)C(=CCC4C5(C)CCC(O)C(C)(C(=O)O)C5CCC43C)C2C1O (centres undefined),-18.6% [at 15.1 µM] (inactive),,
C=C(C(=O)O)C1CCC2(C)CCC(O)C(=C)C2C1 (centres undefined),,,8.91 µM (active)
C[C@@H]1O[C@@H](OC[C@H]2O[C@@H](OC(CCCCc3ccc(O)cc3)CCc3ccc(O)cc3)[C@H](O)[C@@H](O)[C@@H]2O)[C@H](O)[C@H](O)[C@H]1O (some centres undefined),-6.55% [at 15.1 µM] (inactive),,
C/C1=C\CC[C@]2(C)O[C@@H]2[C@H](O)[C@H](C(C)C)[C@H](OC(=O)/C=C/c2ccccc2)C1,8.73% [at 33.1 µM] (inactive),,
CC1(C)CC[C@]2(C(=O)O[C@@H]3O[C@H](CO)[C@@H](O)[C@H](O)[C@H]3O)CC[C@]3(C)C(=CCC4[C@@]5(C)CC[C@H](O[C@@H]6O[C@H](C(=O)O)[C@@H](O)[C@H](O)[C@H]6O)C(C)(C)C5CC[C@]43C)C2C1 (some centres undefined),-16.1% [at 15.1 µM] (inactive),,
C=C1C(=O)OC2/C=C(\CO)CC/C=C(\C=O)CC(OC(=O)CC(C)C)C12 (centres undefined),7.51% [at 33.1 µM] (inactive),,
C=CC1C(OC2OC(CO)C(O)C(O)C2O)OC=C2C(=O)N3C(C(=O)O)Cc4c([nH]c5ccccc45)C3CC21 (centres undefined),,inactive [at 33.1 µM],
O=C(O)C1CN(Cc2ccc(-c3nc4cc(Cc5ccccc5F)ccc4s3)c(F)c2)C1,-8.39% [at 10.7 µM] (inactive),,
O=C(Nc1ccn[nH]1)c1c(F)cccc1F,,inactive,
CC[C@@H](N)CNc1ccnc(-c2cc(-c3cnn(C)c3)ccc2O)n1,54.4% (inactive),,
C=CC1(C)C=C2CCC3C(C)(C)C(O[C@@H]4O[C@@H](CO)[C@H](O)[C@H]4O)CCC3(C)C2CC1O[C@@H]1O[C@H](C)[C@H](O)[C@H](O)[C@H]1O (some centres undefined),-8.54% [at 33.1 µM] (inactive),,
N[C@H]1Cc2ccccc2N(O)C1=O,,inactive,
CCCn1c(=O)c2[nH]c(-c3ccc(OCC(=O)O)cc3)nc2n(CCC)c1=O,,inactive,
